Activity calls are given as the source filed them. Unless noted, calls follow the shape of the dose curve; as a rule, active = well fitted curve in the direction sought with a large enough effect in the repeat runs; inconclusive = weak or mixed curves; inactive = no such curve, though single readings can be large; an effect the other way counts as inactive or inconclusive.

Experiment [1] can be described thus: qHTS assay to identify small molecule antagonists of the thyroid receptor (TR) signaling pathway - cell viability counter screen (AID 743064). Also: nearly all actives have a fitted effect of over 50% in size. In short, it runs like this: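 Rat GH3 pituitary tumor cells stably expressing two TR response elements driving luciferase were plated, rested 4 h, then dosed with library compounds and T3 (1 nM final). After 23.5 h at 37 °C, CellTiter-Fluor was added for 30 min and fluorescence recorded.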
On the technique in general: qHTS replaces the single test concentration by a dilution series.

Experiment [2] concerns thyroid hormone receptor (rat, GH3 cells). The experiment can be described thus: qHTS assay to identify small molecule agonists of the thyroid receptor (TR) signaling pathway (AID 743066; calls by dose curve).
Experiment [3] has as its target Estrogen receptor (Homo sapiens) (UniProt P03372). The experiment can be described thus: qHTS assay to identify small molecule antagonists of the estrogen receptor alpha (ER-alpha) signaling pathway (AID 743069; active = well fitted curve in the direction sought with a large enough effect in the signal ratio in the repeat runs, not every such curve was filed as active; inconclusive = weak or mixed curves, or effect the other way; inactive = no such curve, though single readings can be large or run the other way; the % refers to the signal ratio; also: potency is read from the fitted curve at half-maximal effect). In short, it runs like this: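 HEK293 cells stably carrying an ER-alpha-UAS-bla beta-lactamase reporter were pre-cultured overnight in 2% charcoal-stripped FBS medium. Test compounds in DMSO were added together with 17beta-estradiol for 18 hr at 37C. Read-out was fluorescence after 2 hr with LiveBLAzer B/G FRET substrate at room temperature.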

Experiment [4] is described as follows: qHTS assay to identify small molecule antagonists of the estrogen receptor alpha (ER-alpha) signaling pathway - cell viability counter screen (AID 743074; calls by dose curve; also: nearly all actives have a fitted effect of over 45% in size).
Experiment [5] addresses Estrogen receptor (Homo sapiens) (UniProt P03372). The experiment can be described thus: qHTS assay to identify small molecule agonists of the estrogen receptor alpha (ER-alpha) signaling pathway (AID 743075; calls by dose curve; also: potency is read from the fitted curve at half-maximal effect).
Experiment [6] can be described thus: qHTS assay to identify small molecule antagonists of the estrogen receptor alpha (ER-alpha) signaling pathway using the BG1 cell line (AID 743080; calls by dose curve;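 also: BG1 cells stimulated with 17beta-estradiol alongside compound; series mostly up to about 70 µM; nearly all actives have a fitted effect of over 25% in size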). In short, it runs like this:
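Endogenous full-length ER-alpha in BG1-Luc-4E2 cells drives a stably integrated 4×ERE luciferase gene; compounds were tested against 17beta-estradiol over 21.5 h, with luminescence and multiplexed viability fluorescence recorded.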

A short description of experiment [7]: qHTS assay to identify small molecule antagonists of the estrogen receptor alpha (ER-alpha) signaling pathway using the BG1 cell line - cell viability counter screen (AID 743081).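 Also: compound given together with 17beta-estradiol as the ER stimulus; series mostly up to about 70 µM; nearly all actives have a fitted effect of over 45% in size.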
In a further experiment the target is Aromatase (Homo sapiens) (UniProt P11511). The experiment can be described thus: qHTS assay to identify aromatase inhibitors (AID 743083). Also: series mostly up to about 70 µM; nearly all actives have a fitted effect of over 55% in size.
The nature of experiment [8]: qHTS assay to identify aromatase inhibitors - cell viability counter screen (AID 743084).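 Also: cells stimulated with testosterone during compound exposure; nearly all actives have a fitted effect of over 55% in size.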
In experiment [9] the target is Aryl hydrocarbon receptor (Homo sapiens) (UniProt P35869). The experiment can be described thus: qHTS assay to identify small molecule that activate the aryl hydrocarbon receptor (AhR) signaling pathway (AID 743085).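 Also: HG2L7.5c1 human HepG2 liver cells with stably integrated DRE-driven firefly reporter; series mostly up to about 70 µM; nearly all actives have a fitted effect of over 15% in size.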 The essentials: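 Compounds were tested in HepG2 hepatocellular carcinoma cells harbouring a stably integrated luciferase gene under control of 20 DREs. Increased reporter signal after 24 h treatment at 37C was taken as AhR activation.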

Experiment [10] in a line: qHTS assay to identify small molecule that activate the aryl hydrocarbon receptor (AhR) signaling pathway - cell viability counter screen (AID 743086).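 Also: HepG2 liver cells carrying the AhR DRE luciferase reporter; series mostly up to about 70 µM; nearly all actives have a fitted effect of over 45% in size.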 In short, it runs like this: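 HepG2-AhR-luc (HG2L7.5c1) cells, 4000/well, were preincubated 5 h at 37C, exposed to compound in qHTS format for 24 hr at 37C, then given CellTiter-Fluor for 30 min; viability was read as fluorescence in the reporter wells.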

Experiment [11] concerns the target Peroxisome proliferator-activated receptor gamma (Homo sapiens) (UniProt P37231). The experiment can be described thus: qHTS assay to identify small molecule agonists of the peroxisome proliferator-activated receptor gamma (PPARg) signaling pathway (AID 743094; active = well fitted activation curve with a large enough effect in the signal ratio in the repeat runs, not every such curve was filed as active; inconclusive = weak or mixed curves, or effect the other way; inactive = no such curve, though single readings can be large or run the other way; the % refers to the signal ratio). The essentials: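 GeneBLAzer PPARg UAS-bla HEK293H cells were plated, rested 5 h, then exposed to compounds for 17 h at 37C. Beta-lactamase activity was read by LiveBLAzer B/G FRET substrate fluorescence after 1 h at room temperature.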

A short description of experiment [12]: qHTS assay to identify small molecule antagonists of the peroxisome proliferator-activated receptor gamma (PPARg) signaling pathway - cell viability counter screen (AID 743194). Also: nearly all actives have a fitted effect of over 55% in size. The essentials:
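PPARg-UAS-bla HEK293H cells were plated, rested 5 h at 37 C, then treated with compounds plus rosiglitazone (50 nM final) for 17 h at 37 C; viability was then read by CellTiter-Glo luminescence after 30 min at room temperature.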

Experiment [13] is described as follows: qHTS assay for small molecule agonists of the antioxidant response element (ARE) signaling pathway (AID 743202; active = well fitted activation curve with a large enough effect in the signal ratio in the repeat runs, not every such curve was filed as active; inconclusive = weak or mixed curves, or effect the other way; inactive = no such curve, though single readings can be large or run the other way; the % refers to the signal ratio; also: potency is read from the fitted curve at half-maximal effect). The essentials:
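Read-out: LiveBLAzer B/G FRET substrate fluorescence after 2 h at room temperature, following 16 h compound treatment at 37 C of HepG2 cells carrying an ARE-driven beta-lactamase reporter.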

Experiment [14] in a line: qHTS assay for small molecule agonists of the antioxidant response element (ARE) signaling pathway - cell viability counter screen (AID 743203; calls by dose curve; also: nearly all actives have a fitted effect of over 55% in size). The essentials:
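ARE-bla HepG2 cells were plated, rested 5 h at 37C/5% CO2, then exposed to compounds in DMSO for 16 h. Viability was read as CellTiter-Glo luminescence after 30 min at room temperature, in the same wells as the ARE screen.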

Experiment [15] is described as follows: qHTS assay for small molecule activators of the heat shock response signaling pathway - cell viability counter screen (AID 743209). Also: nearly all actives have a fitted effect of over 50% in size. In short, it runs like this:
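HSE-bla HeLa cells plated overnight, then exposed to Tox21 compounds (23 nL in DMSO) for 5 h at 37 C. After the bla reporter read, CellTiter-Glo was added in the same wells and luminescence read after 30 min at room temperature.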

Experiment [16] can be described thus: qHTS assay for small molecule activators of the heat shock response signaling pathway (AID 743210; active = well fitted activation curve with a large enough effect in the signal ratio in the repeat runs, with a control signal flat, not every such curve was filed as active; inconclusive = weak or mixed curves; the % refers to the signal ratio; also: series mostly up to about 63 µM). In short, it runs like this: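 HSE-bla HeLa cells (beta-lactamase reporter under heat shock response elements) were exposed to compounds for 5 h at 37 C, then loaded with LiveBLAzer B/G FRET substrate for 2.5 h at room temperature before fluorescence reading.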

Experiment [17] deals with Estrogen receptor (Homo sapiens) (UniProt P03372). The experiment can be described thus: qHTS assay to identify small molecule agonists of the estrogen receptor alpha (ER-alpha) signaling pathway using the BG1 cell line (AID 743079). Also: nearly all actives have a fitted effect of over 20% in size. Also: potency is read from the fitted curve at half-maximal effect.
For experiment [18], the target named is Peroxisome proliferator-activated receptor gamma (Homo sapiens) (UniProt P37231). The experiment can be described thus: qHTS assay to identify small molecule antagonists of the peroxisome proliferator-activated receptor gamma (PPARg) signaling pathway (AID 743191; calls by dose curve; also: series mostly up to about 63 µM; nearly all actives have a fitted effect of over 30% in size). In short, it runs like this: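 GeneBLAzer PPARg UAS-bla HEK293H cells carrying a UAS-driven beta-lactamase reporter were plated at 3000 cells/well, preincubated 5 h at 37C, then given compound for 17 h at 37C; LiveBLAzer B/G FRET substrate was read after 1 h at room temperature.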
Peroxisome proliferator-activated receptor gamma (Homo sapiens), sequence (P37231 whole entry, looked up): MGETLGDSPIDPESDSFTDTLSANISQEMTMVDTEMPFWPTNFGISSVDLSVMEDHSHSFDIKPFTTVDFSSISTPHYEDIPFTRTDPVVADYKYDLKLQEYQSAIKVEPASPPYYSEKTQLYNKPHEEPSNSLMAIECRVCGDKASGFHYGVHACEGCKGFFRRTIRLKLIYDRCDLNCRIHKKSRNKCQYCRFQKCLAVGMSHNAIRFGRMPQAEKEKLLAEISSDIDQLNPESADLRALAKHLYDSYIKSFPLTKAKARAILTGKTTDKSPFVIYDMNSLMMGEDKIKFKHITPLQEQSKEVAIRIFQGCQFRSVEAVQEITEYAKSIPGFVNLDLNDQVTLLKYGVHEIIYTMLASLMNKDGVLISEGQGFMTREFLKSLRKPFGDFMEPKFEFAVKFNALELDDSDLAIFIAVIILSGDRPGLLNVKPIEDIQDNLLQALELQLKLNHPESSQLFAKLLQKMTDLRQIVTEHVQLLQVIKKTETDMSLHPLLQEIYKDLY

Aryl hydrocarbon receptor (Homo sapiens), sequence (P35869 whole entry, looked up): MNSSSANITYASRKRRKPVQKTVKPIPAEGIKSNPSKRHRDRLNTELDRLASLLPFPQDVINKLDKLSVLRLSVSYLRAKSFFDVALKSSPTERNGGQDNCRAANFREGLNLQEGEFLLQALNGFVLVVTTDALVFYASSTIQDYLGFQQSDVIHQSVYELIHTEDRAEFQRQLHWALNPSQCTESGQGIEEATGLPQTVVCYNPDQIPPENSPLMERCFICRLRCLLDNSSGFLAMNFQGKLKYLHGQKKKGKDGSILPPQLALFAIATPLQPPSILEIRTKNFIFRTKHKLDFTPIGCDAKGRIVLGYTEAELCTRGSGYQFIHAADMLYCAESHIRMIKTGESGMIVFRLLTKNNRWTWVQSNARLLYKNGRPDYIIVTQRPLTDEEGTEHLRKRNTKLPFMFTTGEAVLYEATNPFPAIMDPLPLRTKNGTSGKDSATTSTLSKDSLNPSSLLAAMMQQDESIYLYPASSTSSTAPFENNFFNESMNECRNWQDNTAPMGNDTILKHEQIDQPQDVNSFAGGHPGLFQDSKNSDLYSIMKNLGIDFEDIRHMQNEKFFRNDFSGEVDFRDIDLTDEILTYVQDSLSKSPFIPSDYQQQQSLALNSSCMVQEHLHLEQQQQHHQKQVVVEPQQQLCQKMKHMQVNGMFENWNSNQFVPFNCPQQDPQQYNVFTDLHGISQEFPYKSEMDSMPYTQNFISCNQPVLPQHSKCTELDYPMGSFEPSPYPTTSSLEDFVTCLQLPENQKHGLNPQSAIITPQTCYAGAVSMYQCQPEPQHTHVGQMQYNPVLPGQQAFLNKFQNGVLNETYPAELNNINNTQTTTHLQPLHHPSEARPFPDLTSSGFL
Estrogen receptor (Homo sapiens), sequence (P03372 whole entry, looked up): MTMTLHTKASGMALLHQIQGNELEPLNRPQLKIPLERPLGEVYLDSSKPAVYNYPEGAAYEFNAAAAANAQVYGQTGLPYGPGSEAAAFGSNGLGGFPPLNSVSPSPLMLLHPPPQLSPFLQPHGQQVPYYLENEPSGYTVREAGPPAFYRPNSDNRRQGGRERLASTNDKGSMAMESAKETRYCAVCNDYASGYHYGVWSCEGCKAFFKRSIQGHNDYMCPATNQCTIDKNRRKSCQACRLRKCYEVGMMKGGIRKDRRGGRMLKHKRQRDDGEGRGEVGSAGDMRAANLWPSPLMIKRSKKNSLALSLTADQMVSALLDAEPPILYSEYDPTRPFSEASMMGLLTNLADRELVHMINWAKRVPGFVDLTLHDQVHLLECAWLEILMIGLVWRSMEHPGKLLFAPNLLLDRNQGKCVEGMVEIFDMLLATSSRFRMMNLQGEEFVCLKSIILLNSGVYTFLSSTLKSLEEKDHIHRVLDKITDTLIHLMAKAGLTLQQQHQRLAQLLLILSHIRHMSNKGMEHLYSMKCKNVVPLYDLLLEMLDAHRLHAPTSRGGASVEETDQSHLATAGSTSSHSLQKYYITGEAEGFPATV
Aromatase (Homo sapiens), sequence (P11511 whole entry, looked up): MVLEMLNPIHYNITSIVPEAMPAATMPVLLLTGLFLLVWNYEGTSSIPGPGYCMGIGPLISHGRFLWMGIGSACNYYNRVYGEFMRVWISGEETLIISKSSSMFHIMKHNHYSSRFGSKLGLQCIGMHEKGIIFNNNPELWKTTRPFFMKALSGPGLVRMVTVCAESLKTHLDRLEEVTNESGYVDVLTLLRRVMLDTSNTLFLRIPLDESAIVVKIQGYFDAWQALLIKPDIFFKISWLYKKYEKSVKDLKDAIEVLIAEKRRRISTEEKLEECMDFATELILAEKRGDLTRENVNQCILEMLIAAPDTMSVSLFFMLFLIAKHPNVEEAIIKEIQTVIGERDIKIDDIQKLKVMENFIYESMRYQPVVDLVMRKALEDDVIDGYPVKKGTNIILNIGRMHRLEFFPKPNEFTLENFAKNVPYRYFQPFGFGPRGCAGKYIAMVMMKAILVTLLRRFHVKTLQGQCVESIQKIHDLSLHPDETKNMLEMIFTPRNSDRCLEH

For the compound `CC(=O)/C=C/C1C(C)=CCCC1(C)C` (stereo unspecified), the Potency result in experiment [1], in experiment [2], in [3], in experiment [5], in experiment [6] and in experiment [7] was “inactive” each time. The Potency result (with Aromatase (Homo sapiens); in experiment [8]; in experiment [9]; in experiment [10]; in experiment [11]; in experiment [12]) was “inactive” throughout. For the same compound, the Potency entry in [13], in [14] and in experiment [15] was “inactive” throughout. Also, the call in experiment [4] and in experiment [16] was inactive.
Consider `CCN(CC)CCNC(C(=O)OCCC(C)C)c1ccccc1` (stereo unspecified), for which the Potency entry in experiment [1], in experiment [2], in experiment [3], in experiment [5], in [17] and in experiment [6] was “inactive” in each case. Moreover, the Potency result (in experiment [7]; in the experiment with Aromatase (Homo sapiens); in experiment [8]; in experiment [9]; in experiment [11]; in [18]) was “inactive” each time. Also, the Potency result in experiment [12], in experiment [13] and in experiment [14] was “inactive” throughout. Besides, the outcome in experiment [4] and in experiment [16] was inactive.
As for `C=Cc1c(C)c2cc3[nH]c(cc4nc(cc5nc(cc1[nH]2)C(C)=C5CCC(=O)O)C(CCC(=O)O)=C4C)c(C)c3C=C`, the Potency entry (in [1]; in [2]; in experiment [6]; in experiment [7]; with Aromatase (Homo sapiens); in experiment [8]) was “inactive” in each case. Besides, the Potency entry in experiment [9], in [10], in experiment [11], in experiment [12], in experiment [14] and in experiment [15] was “inactive” throughout. Besides, the outcome in experiment [4] was inactive. For the same compound, the Potency in experiment [5] is 4.25 µM [inconclusive] (active); in experiment [17] it was 1.06 µM (active).
For the compound `ClC(Cl)(Cl)c1ccc(C(Cl)(Cl)Cl)cc1`, the Potency entry in experiment [1], in [2], in experiment [3], in experiment [5], in [17] and in experiment [6] was “inactive” in each case. Also, the Potency result in experiment [7], in experiment [8], in experiment [10], in experiment [11], in [12] and in experiment [13] was “inactive” each time. The Potency result in experiment [14] and in [15] was “inactive” throughout. In addition, the compound was classed as inactive in experiment [4] and in experiment [16].
Turning to `CC(C)(C)C(=O)OCOP(=O)(COCCn1cnc2c(N)ncnc21)OCOC(=O)C(C)(C)C`, the Potency result (in experiment [1]; in experiment [2]; in [7]; in the experiment with Aromatase (Homo sapiens); in experiment [8]; in experiment [9]) was “inactive” in each case. Moreover, the Potency entry in [10], in experiment [11], in experiment [14] and in experiment [15] was “inactive” throughout. Besides, the compound was called inactive in experiment [4] and in [16]. The Potency in [13] was 2.11 µM (active).
As to `CCCCOC(=O)/C=C\C(=O)OCCCC`, the Potency entry in experiment [1], in experiment [2], in [3], in [5], in experiment [17] and in experiment [6] was “inactive” throughout. The Potency entry (in experiment [7]; with Aromatase (Homo sapiens); in experiment [8]; in experiment [9]; in experiment [10]; in [11]) was “inactive” in each case. In addition, the Potency result in experiment [14] and in experiment [15] was “inactive” throughout. The compound was classed as inactive in experiment [4].
Consider `Oc1ccc2c(c1)OCO2`, for which the Potency entry (in [1]; in [2]; in experiment [6]; in experiment [7]; with Aromatase (Homo sapiens); in [8]) was “inactive” each time. Moreover, the Potency entry in experiment [9], in experiment [10], in experiment [11], in experiment [13], in [14] and in experiment [15] was “inactive” throughout. In addition, the outcome in experiment [4] and in experiment [16] was inactive.
For `CCCCCOC(=O)c1ccc(O)cc1`, the Potency result in experiment [1], in experiment [2], in [7], in experiment [9], in experiment [10] and in experiment [11] was “inactive” each time. Also, the Potency result in experiment [14] and in experiment [15] was “inactive” throughout. The Potency was 62.4 µM [inconclusive] (active) in [3], 55.6 µM [inconclusive] (active) in experiment [5] and 17.4 µM (active) in [17]. In addition, the compound was called inactive in [4].
For the compound `CCCC[C@H]1CN(CC2CCOCC2)C(=O)OC12CCN(C1(C)CCN(C(=O)c3c(C)ncnc3C)CC1)CC2`, the Potency result (in [1]; in [2]; in experiment [7]; in the experiment with Aromatase (Homo sapiens); in experiment [8]; in [10]) was “inactive” in each case. Moreover, the Potency entry in [11], in experiment [12], in experiment [13], in experiment [14] and in experiment [15] was “inactive” in each case. Moreover, the result in experiment [4] was inactive.
